Some compounds were tested as several samples or in several runs, with calls that do not always agree. Active and inactive are the calls of the source. The calls were made as follows: active = hit-call score of the fitted dose curve at least 0.9, where 1 is the maximum; inactive = score below 0.9.
The molecules below were run on Human Leukocyte Antigen - DR isotype (HLADR), HLA-DRA (gene 3122) (assay: BSK_BE3C_HLADR: BioMAP Diversity Plus: BE3C Assay for Human Leukocyte Antigen - DR isotype (HLADR) Biomarker Activity (AID 2283032)). Conditions: primary human bronchial epithelial cells; actives raise or lower the signal.
Procedure: BSK_BE3C is a cell-based, multiplexed-readout assay that uses bronchial epithelial cell, a human lung primary cell, with measurements taken at 24 hours after chemical dosing in a 96-well plate.BSK_BE3C_HLADR is an assay component measured in the BSK_BE3C assay. It measures HLA-DR antibody related to regulation of gene expression using ELISA technology.Data from the assay component BSK_BE3C_HLADR was analyzed into 1 assay endpoint. This assay endpoint, BSK_BE3C_HLADR, was analyzed with bidirectional fitting relative to DMSO as the negative control and baseline of activity. Using a type of binding reporter, gain or loss-of-signal activity can be used to understand changes in the signaling as they relate to the gene HLA-DRA. Furthermore, this assay endpoint can be referred to as a primary readout, because this assay has produced multiple assay endpoints where this one serves a signaling function. To generalize the intended target to other relatable targets, this assay endpoint is annotated to the cell adhesion molecules intended target family, where the subfamily is MHC Class II.
The levels of cell surface (or secreted, indicated by the prefix "s") biomarker endpoints were measured by ELISA. Overt cytotoxicity to cells in confluent adherent cultures (all systems other than the BT system) was assessed by measuring total protein levels using sulforhodamine B (SRB) staining in parallel cultures at the time of biomarker measurements, indicated as SRB endpoints. For proliferation assays for adherent cell types, individual cell types are cultured at sub-confluence and relative cell numbers quantified by SRB staining at time points optimized for each system (48 h: 3C and CASM3C systems; 72 h: BT and HDF3CGF systems; 96 h: SAg system). SRB was performed by staining cells with 0.1% SRB after fixation with 10% TCA and reading wells at 560 nm.Viability and proliferation of PBMC (T cells) was quantified by Alamar Blue reduction for the SAg and BT systems. For PBMC viability (referred to as PBMC Cytotoxicity within the assay endpoint names), cells were plated (75,000/well in a 96-well plate) and then chemical samples added for 1 h before addition of activators, SEB and TSST-1 (20 ng/mL final concentration each). Cells were incubated for 90 h. Then, Alamar Blue (20 uL/well) (Invitrogen, Cat DAL1100) was added for 6 h, and the plates were read with a fluorescence microplate reader at 546/580 nm (excitation/emission). For PBMC proliferation, cells were plated and activated as above but incubated for only 16 h prior to addition of Alamar Blue. Plates were read after 6 h.

Structure (SMILES) | outcome | AC50
Oc1cc(Cl)c(Cl)cc1Cl | inactive | –
NC(=O)CCl | inactive | –
CC(C)N(C(=O)CCl)c1ccccc1 | – | 20 µM (active)
CC(C)(C)c1cc([N+](=O)[O-])cc(C(C)(C)C)c1O | inactive | –
COc1ccccc1N | inactive | –
OC(Cc1ccccc1Cl)(Cn1[nH]cnc1=S)C1(Cl)CC1 (stereo not given) | – | 20 µM (active)
CCOP(=S)(OCC)OP(=S)(OCC)OCC | inactive | –
Cc1ccccc1OP(=O)(Oc1ccccc1)Oc1ccccc1 | – | 11.5 µM (active)
CCC(C)(C#N)N=NC(C)(C#N)CC (stereo not given) | inactive | –
CCOC(=O)CC(=O)CCl | – | 20 µM (active)
Nc1ccc(N)cc1 | inactive | –
Cc1cccc(OP(=O)(Oc2cccc(C)c2)Oc2cccc(C)c2)c1 | inactive | –
OC(Cc1ccccc1Cl)(Cn1cncn1)C1(Cl)CC1 (stereo not given) | inactive | –
CCOP(=O)(OCC)OC(=CCl)c1ccc(Cl)cc1Cl | inactive | –
[Cl][Sn]([c]1ccccc1)([c]1ccccc1)[c]1ccccc1 | – | 0.0934 µM (active)
CCOC(=O)C(SP(=S)(OC)OC)c1ccccc1 (stereo not given) | inactive | –
CC(C)O.CC(C)O.OCCN(CCO)CCO.OCCN(CCO)CCO.[Ti] | inactive | –
CN(C)C(=S)S | – | 25.1 µM (active)
CC(C)=CC1C(C(=O)OCc2cccc(Oc3ccccc3)c2)C1(C)C (stereo not given) | inactive | –
O=C(O)C1(c2ccc3c(c2)OC[C@H](Cc2ccc(-c4ccccc4)cc2)[C@H]3O)CCCC1 | – | 7.34 µM (active)

Structure (SMILES) | outcome | AC50
O=S(=O)(C(Cl)(Cl)Cl)C(Cl)(Cl)Cl | – | 3.17 µM (active)
OCCCCO | inactive | –
Oc1c(Br)cc(Br)cc1Br | – | 12.6 µM (active)
O=S(=O)(c1ccc(Cl)cc1)c1cc(Cl)c(Cl)cc1Cl | inactive | –
CCOP(=O)(OCC)SCCSCC | inactive | –
CCOC(=O)CCN(SN(C)C(=O)Oc1cccc2c1OC(C)(C)C2)C(C)C | inactive | –
Oc1cccc(-c2ccccc2)c1 | inactive | –
CC(C=O)Cc1ccc2c(c1)OCO2 (stereo not given) | inactive | –
Cc1cc(Cl)ccc1OC(C)C(=O)O (stereo not given) | inactive | –
Nc1c(Oc2ccccc2)cc(O)c2c1C(=O)c1ccccc1C2=O | inactive | –
CC1(C)[C@H](C(=O)O[C@H](C#N)c2cccc(Oc3ccccc3)c2)[C@@H]1/C=C(\Cl)C(F)(F)F | inactive | 0.0141 µM (active)
O=C(N[C@H]1CN2CCC1CC2)c1ccc2c(c1)OCCO2 | inactive | –
CC(C)(COCC1CO1)COCC1CO1 (stereo not given) | inactive | –
Clc1cccc(Cl)c1Cl | inactive | –
O=c1oc2ccccc2c(O)c1C(CC(O)c1ccc(-c2ccc(Br)cc2)cc1)c1ccccc1 (stereo not given) | – | 5.4 µM (active)
c1ccc2sc(SNC3CCCCC3)nc2c1 | inactive | –
Cc1c([N+](=O)[O-])c(C)c([N+](=O)[O-])c(C(C)(C)C)c1[N+](=O)[O-] | inactive | –
O=[N+]([O-])c1ccc(Nc2ccccc2)cc1 | inactive | –
Clc1cccc(Cl)c1 | inactive | –

Source: PubChem BioAssay (EPA / NIEHS)
